Screening results: PubChem BioAssay, National Center for Advancing Translational Sciences (NCATS)
An excerpt weighted towards active compounds, which were near 7.7% of everything screened.
Giardia FBPA inh – qHTS Assay for Inhibitors of Fructose-1,6-bisphosphate Aldolase from Giardia Lamblia; Potency, µM (doses to about 59.6 µM), for the others: at the highest dose activity, negative = inhibition, actives largely listed as inhibitors; 290,000 compounds, 0.71% hits; purified Giardia FBPA; AID 2451, 2010; A8B2U2; note: potency is the fitted concentration of half-maximal effect; nearly all actives have a fitted effect of over 55% in size
Target sequence (A8B2U2 whole entry, looked up): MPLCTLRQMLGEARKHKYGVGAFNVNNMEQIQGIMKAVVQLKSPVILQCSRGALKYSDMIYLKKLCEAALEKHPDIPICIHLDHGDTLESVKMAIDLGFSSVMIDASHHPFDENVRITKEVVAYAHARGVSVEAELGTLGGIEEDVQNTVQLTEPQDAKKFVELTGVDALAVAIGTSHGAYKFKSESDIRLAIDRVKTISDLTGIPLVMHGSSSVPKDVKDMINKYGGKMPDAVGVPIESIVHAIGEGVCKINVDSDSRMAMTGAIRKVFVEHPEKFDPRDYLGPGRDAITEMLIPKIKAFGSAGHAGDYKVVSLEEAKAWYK
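Giardia FBPA (40 nM reagent) was preincubated 10 min at RT with compound (up to 57.5 uM final), then substrate plus GAPDH/TPI/NAD/arsenate coupling system with diaphorase/resazurin was added; resorufin fluorescence (525/598 nm) was read after 20 min.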
HCMV antiviral – qHTS Assay for inhibitors of the human cytomegalovirus (HCMV) | activity change, negative = inhibition, % at 57.5 µM | 410,000 compounds, 4.5% hits | HFF cells, HCMV-luciferase reporter, 72 h; hits give low values | AID 1259415, 2018; in the data active = activity change below about -60%; inconclusive = no clear call, values can overlap the other calls; inactive = above about -39%
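After 16 h attachment at 37C, HFF cells received test compound and HCMV-luciferase (1 PFU/cell); reporter luminescence read 72 h later, data normalized against buffer-only and known inhibitor Salinomycin.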
Tb PYK inh – qHTS of Trypanosoma Brucei Inhibitors; pyruvate kinase (Trypanosoma brucei), Q57TT1; TbPYK enzyme, Kinase-Glo Plus ATP luminescence, 45 min; Potency, µM (titrated, usually from 76.8 µM), for inactives: at the top dose activity, negative = inhibition, usual class: inhibitors; 410,000 compounds, 0.12% hits; note: potency is the fitted concentration of half-maximal effect; nearly all actives have a fitted effect of over 50% in size
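Glycolytic pyruvate kinase of T. brucei was incubated with substrate, test compound and 130 uM ADP for 45 minutes at room temperature. Luminescent Kinase-Glo Plus signal was measured after 10 minutes.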
FMDV antiviral – High Throughput Screening for Foot and Mouth Disease Virus Antivirals. FMDV antiviral cell-based qHTS. Potency, µM (highest dose often 57.9 µM), without a hit: at the top dose activity change, negative = inhibition, actives largely listed as inhibitors. 410,000 compounds, 1.2% hits; calls by dose curve; tested in HEK293T cells; note: read-out not given here; potency is the fitted concentration of half-maximal effect; nearly all actives have a fitted effect of over 45% in size
RE007 growth inh – qHTS Assay for Inhibitors of the HIV-1 protein Vpr; S. pombe RE007 Vpr strain, BacTiter-Glo ATP luminescence, 24 h; Potency, µM (titrated, usually from 92.2 µM), inactives show top-dose activity change, negative = less growth, usual class: inhibitors; 360,000 compounds, 0.21% hits; AID 651644, 2012; active = well fitted falling curve with a large enough effect; inconclusive = small, poorly fitted or top-dose-only effect; inactive = no such curve, though single readings can be large or run the other way; note: potency is the fitted concentration of half-maximal effect; nearly all actives have a fitted effect of over 50% in size
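Fission yeast RE007 carrying one integrated HIV-1 vpr copy, seeded at OD 0.01 in PMG+AL medium with 23 nL pinned compound. Grown 24 h at 30 degrees; viability read by BacTiter-Glo luminescence after 5 min.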
Sm TGR block – qHTS Assay for the Inhibitors of Schistosoma Mansoni Peroxiredoxins. 360,000 compounds, 3% hits. AID 485364, 2010. Potency, µM (titrated, usually from 114 µM), for the others: at the highest dose activity change, negative = inhibition, hits mostly inhibitors. purified TGR, DTNB reduction, TNB absorbance 405 nm; note: potency is the fitted concentration of half-maximal effect; nearly all actives have a fitted effect of over 60% in size
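First, TGR (20 nM dispensed) and NADPH were mixed with compound. Second, a 15 min room-temperature incubation followed. Third, further NADPH and then DTNB were added to start the reaction. Finally, TNB absorbance was monitored kinetically.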
Starred values were filed as active, the others as inactive; ? = inconclusive; nt = no result given; [ ] = another dose, or the depositor's remark. Unless noted, calls come from the whole dose curve; as a rule, active = well fitted curve in the direction sought with a large enough effect; inconclusive = small, poorly fitted or top-dose-only effect, or another doubt; inactive = no such curve, though single readings can be large; an effect the other way counts as inactive or inconclusive. % is set by controls: 0 for no effect and ±100 for the full control effect.

SMILES | Giardia FBPA inh | HCMV antiviral | Tb PYK inh | FMDV antiviral | RE007 growth inh | Sm TGR block
Cc1nc([N+](=O)[O-])c(Br)n1CC(=O)c1ccc(Cl)cc1 | 0.9% | 69.8 | -5.5% | -32.0% | -0.8% | 7.08µM*
COc1ccc(/C=C/C(=O)Nc2ccc(-c3nnc4n3CCCCC4)cc2)c(OC)c1 | 9.2% | -74.1* | 6.5% | -28.6% | 2.5% | -9.6%
CC(C)[C@@H](CC(=O)N[C@@H]1CCCC[C@H]1C(=O)N[C@H](CC(=O)N[C@@H](CCC(=O)O)CC(=O)O)Cc1ccccc1)NC(=O)C[C@H](CO)NC(=O)[C@@H]1CCCC[C@H]1N | -20.7% | nt | nt | nt | nt | nt
Cc1ccc(NC(=O)Cn2nc3c(cc2=O)CCCC3)cc1Cl | nt | -7.6 | 3.5% | -11.4% | nt | 0.5%
CCC(=O)N1CCc2cc(CNC(=O)Cc3ccc(OC)c(OC)c3)ccc21 | nt | -25.3 | -9.4% | -11.8% | nt | ?
CC1CN(C(NC(=O)C(C)(C)C)C(Cl)(Cl)Cl)CC(C)O1 (centres undefined) | 0.9% | -7.1 | -4.5% | 17.0% | 13.1% | 35.5µM*
O=c1[nH]c(CSc2ncccn2)nc2c1cnn2-c1ccccc1 | 3.9% | 61.7 | -0.9% | -14.4% | 10.3% | -9.0%
O=c1c2sc3nc(N4CCOCC4)c4c(c3c2nnn1Cc1ccccc1)CCCC4 | 5.6% | -100.2* | 7.0% | -10.9% | 2.0% | -23.8%
COc1ccccc1NC(=O)Cn1c(=O)n(CCc2ccccc2)c(=O)c2c3c(sc21)CN(C(C)=O)CC3 | nt | -91.6* | -3.9% | ? | nt | 2.0%
CCOC(=O)/C(=C/C=C1\Sc2cc(C)c(C)cc2N1CC)C(C)=O | -22.3% | -69.5* | -3.4% | ? | -6.8% | 44.7µM*
COc1cc(CNC(C)(C)CO)cc(Br)c1OCc1ccccc1 | -4.0% | -32.2 | 0.2% | -14.0% | -14.3% | -1.4%
COc1ccc(C2=CC(=O)N(CCN)C2)cc1 | nt | 3.5 | nt | nt | nt | nt
Cc1ccc2nc3c(nc2c1C)C(O)=C3O | -4.7% | 39.8 | 8.8% | -26.8% | 3.7% | 7.94µM*
Cc1cc(C)n2cc(CSCc3ccco3)nc2n1 | -14.9% | -14.8 | 0.1% | -1.5% | -10.2% | 39.8µM*
COC(=O)c1ccc(N2C(=O)CC(N3CCN(c4ccccc4)CC3)C2=O)cc1 (centres undefined) | nt | 26.8 | -0.4% | -16.0% | ? | nt
Cc1cc(-c2ccc(C)c(S(=O)(=O)NCc3ccc(Br)cc3)c2)on1 | 10.3% | -64.2* | 24.0% | -7.0% | 8.3% | -1.1%
CCN(CC)S(=O)(=O)c1cc(NC(=O)Cn2ncc(Cl)c(Cl)c2=O)ccc1C | 0.9% | -79.1* | 0.1% | -93.0% | 8.7% | 0.562µM*
O=[N+]([O-])c1ccc(OC2OCC(O)C(O)C2O)cc1 (centres undefined) | nt | -22.2 | nt | nt | nt | nt
CCc1ccc(C(C)NC(=S)NCc2ccc(F)cc2)cc1 (centres undefined) | 8.7% | 29.2 | -0.3% | 6.8% | 9.5% | 3.4%
CCOC(=O)CCCNC(=O)N[C@H]1CC[C@@]23CCCN2C(=O)CCC[C@H]3C1Cc1ccccc1 (some centres undefined) | nt | -5.2 | nt | nt | nt | nt
CCOC(=O)C1CCN(C(=O)CSc2n[nH]c(-c3ccc(F)cc3)n2)CC1 | nt | 9.9 | -5.7% | -21.4% | nt | 0.9%
Brc1ccc(-c2nn3c(-c4ccco4)nnc3s2)o1 | -6.2% | 19.3 | -24.2% | -4.8% | -6.5% | 8.91µM*
Cc1cccc(COc2ccc(-c3cc(C(F)(F)F)n4nc(C)cc4n3)cc2)c1 | nt | 22.2 | -1.8% | 9.6% | nt | -5.8%
CN1C(=O)/C(=C\C(=O)c2cccs2)c2ccccc21 | -8.1% | -99.5* | -12.6% | 22.4µM* | ? | -29.8%
